About 21,000 targets were measured; listed, in parts, are those with the largest changes and a random draw of the rest.
Compound: CC1Cc2ccccc2N1C(=O)C1CCCN(C1)C(=O)CCl (mixture of isomers) [TRIM25 ligand 11 (diastereomer mixture)]
Experiment: probe-labelled cysteine peptide fold change vs DMSO (competition) (log2 fold change); higher = less target engagement (more negative = stronger competition)
Details: THP-1, incubation time: 4 h
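Note: competitive chemoproteomic profiling in live THP-1 cells with an iodoacetamide desthiobiotin (IA-DTB) probe, comparing probe-labelled peptide intensities in compound-treated cells against DMSO-treated controls.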

| Target | probe-labelled cysteine peptide fold change (10 µM) | probe-labelled cysteine peptide fold change (50 µM) |
| --- | --- | --- |
| NAE1_Q13564_384_LLCSNSAFLR (UniProt Q13564) | -0.025 | -0.00331 |
| MINK1_Q8N4C8_129_EDCIAYICR (UniProt Q8N4C8) | 0.00524 | – |
| MELTF_P08582_603_SEDYELLCPNGAR (UniProt P08582) | 0.0149 | 0.0229 |
| NCAPG_Q9BPX3_177_DDECPVVNAYATLIENDSNPEVR (UniProt Q9BPX3) | -0.316 | -0.473 |
| MOV10_Q9HCE1_650_LVSAQFPIDHFTHIFIDEAGHCMEPESLVAIAGLMEVK (UniProt Q9HCE1) | 0.00257 | – |
| MDN1_Q9NU22_882_LFACMNPATDVGKR (UniProt Q9NU22) | -0.0968 | -0.078 |
| MED14_O60244_635_AGEMCAFNK (UniProt O60244) | -0.0268 | -0.0566 |
| MTA2_O94776_209_ALDCSSSIR (UniProt O94776) | -0.025 | – |
| MAN2C1_Q9NTJ4_29_FVSPLYFTDCNLR (UniProt Q9NTJ4) | 0.111 | – |
| MIS18A_Q9NYP9_85_AQLEEEAAAAEERPLVFLCSGCR (UniProt Q9NYP9) | -0.0813 | – |
| MRPS24_Q96EL2_103_FMWGTFPGCLADQLVLK (UniProt Q96EL2) | 0.183 | 0.203 |
| MCU_Q8NE86_97_CQFTLKPISDSVGVFLR (UniProt Q8NE86) | -0.212 | -0.196 |
| MIA3_Q5JRA6_1513_AGLEDECK (UniProt Q5JRA6) | 0.0174 | – |
| MTA3_Q9BTC8_109_CSVALLNETESVLSYLDK (UniProt Q9BTC8) | 0.851 | – |
| METAP1_P53582_255_KLVQTTYECLMQAIDAVKPGVR (UniProt P53582) | -0.564 | -0.516 |
| MCM6_Q14566_351_NLYHNLCTSLFPTIHGNDEVK (UniProt Q14566) | 0.107 | 0.0102 |
| LYPLA2_O95372_213_TYPGVMHSSCPQEMAAVK (UniProt O95372) | 0.0451 | – |
| NASP_P49321_568_LGEVSVESENYVQAVEEFQSCLNLQEQYLEAHDR (UniProt P49321) | -0.127 | 0.217 |
| NBEAL2_Q6ZNJ1_2335_ALEGIISNFGQTPCQLLK (UniProt Q6ZNJ1) | 0.0509 | -0.034 |
| METTL13_Q8N6R0_226_FRPVPGSALQIFELCAQEQR (UniProt Q8N6R0) | 0.025 | -0.292 |

| Target | probe-labelled cysteine peptide fold change (10 µM) | probe-labelled cysteine peptide fold change (50 µM) |
| --- | --- | --- |
| MIF4GD_A9UHW6_150_EEEVDCLVLQLHR (UniProt A9UHW6) | 0.222 | – |
| LYAR_Q9NX58_6+9_VFFTCNACGESVKK (UniProt Q9NX58) | -0.135 | -0.2 |
| MAP1S_Q66K74_841_HDPLPDPLKVPPPLPDPSSICMVDPEMLPPK (UniProt Q66K74) | -0.202 | – |
| MYCBP2_O75592_4406+4413_NEEHCLPCLHGCDK (UniProt O75592) | -0.0669 | – |
| MAT1A_Q00266_34_ICDQISDAVLDAHLK (UniProt Q00266) | 0.555 | 0.255 |
| MBTPS2_O43462_386_SSSSSFCIIPSLETHTR (UniProt O43462) | -0.0619 | – |
| MTPAP_Q9NVV4_324_FSHQASGFQCDLTTNNR (UniProt Q9NVV4) | 0.592 | 0.896 |
| MTHFS_P49914_180_EQICLQVPVNENDMK (UniProt P49914) | -0.00999 | – |
| MRPL38_Q96DV4_290_QDQPIDFSEDARPSPCYQLAQR (UniProt Q96DV4) | -0.028 | – |
| MYO18A_Q92614_1046_LHFVHCFLPVAEGWAGEPR (UniProt Q92614) | 0.231 | 0.422 |
| METTL18_O95568_48_CSAEQFDLPQDHLWEHK (UniProt O95568) | -0.285 | – |
| NANS_Q9NR45_19_WVGGQHPCFIIAEIGQNHQGDLDVAK (UniProt Q9NR45) | 0.0689 | 0.0782 |
| NBAS_A2RRP1_1634_QLHCYNER (UniProt A2RRP1) | 0.000992 | -0.0554 |
| MAP4K2_Q12851_302_ASDPHLGTPSPEDCELETYDMFPDTIHSR (UniProt Q12851) | -0.0289 | -0.161 |
| MRPL45_Q9BRJ2_151_DIFIEAHLCLNNSDHDR (UniProt Q9BRJ2) | -0.648 | -0.159 |
| MRC2_Q9UBG0_213_EDGHLWCATTQDYGKDER (UniProt Q9UBG0) | -0.0873 | -0.0151 |
| MAVS_Q7Z434_33_NFSNFCNVDVVEILPYLPCLTAR (UniProt Q7Z434) | 0.142 | 0.343 |
| MCM3AP_O60318_439_SESTDSLGGLSPSEVTAIQCK (UniProt O60318) | -0.0427 | -0.262 |
| NCAPD3_P42695_361_ILLQHICAK (UniProt P42695) | -0.145 | 0.173 |

From the supplement of paper PMC12067093, “Discovery and optimisation of a covalent ligand for TRIM25 and its application to targeted protein ubiquitination” (Chemical Science, 2025)
